Results published in the supplement of paper PMC10849652.
About 7,900 targets were measured; listed, in parts, are those with a hit and a random draw of the rest. About 0.6% of all pairs of compound and target were hits.

Columns and labels:
Experiment in all cases: log2 fold change, soluble protein after heating vs DMSO (PISA); higher = thermal stabilisation; K562 cells, 10 uM, 30 min; active = over 0.2 and 3.5 SD of the protein, either way, in both replicates (recomputed)
[1] = compound: C1=CC=C(C=C1)[C@H](COC2=CC3=C(C=C2)NC(=O)N3)NC(=O)C4=CC=CN(C4=O)CC5=CC(=C(C=C5)F)F
Summary of the method: (§1)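 K562 cells (2×10^6 cells/mL) were treated with 10 μM compound for 30 min, and aliquots were heated for 3 min over 48°C-58°C. Pooled aliquots were extracted in PBS with 0.5% NP-40 at 4°C, and the supernatant after 21,000xg for 90 min was measured by TMTpro 16plex LC-MS/MS with channel sums equalised. Reported thermal stability, relative to control samples and from duplicates, is a log2 fold change.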

[2] = compound: CC1=C(SC2=C1C(=N[C@H](C3=NN=C(N32)C)CC(=O)N)C4=CC=C(C=C4)Cl)C
Summary of the method: as §1

[3] = compound: CC1=C2C(=CC=C1)N=C(N(C2=O)C3=CC=CC=C3C)CN4C=NC5=C(N=CN=C54)N
Summary of the method: as §1

[4] = compound: Cc1sc2c(c1C)C(c1ccc(Cl)cc1)=N[C@@H](CC(=O)OC(C)(C)C)c1nnc(C)n1-2
Summary of the method: as §1

[5] = compound: c1ccc([C@@H]2C[C@H]2NC2CCNCC2)cc1
Summary of the method: as §1

Measured: log2 fold change

BCL9L (UniProt Q86UU0)
inactive: [1] 0.001 | [2] -0.028 | [3] 0.019 | [4] 0.051 | [5] 0.05

ATP1B3 (UniProt P54709)
Chain of UniProt P54709 (P54709 whole entry, looked up): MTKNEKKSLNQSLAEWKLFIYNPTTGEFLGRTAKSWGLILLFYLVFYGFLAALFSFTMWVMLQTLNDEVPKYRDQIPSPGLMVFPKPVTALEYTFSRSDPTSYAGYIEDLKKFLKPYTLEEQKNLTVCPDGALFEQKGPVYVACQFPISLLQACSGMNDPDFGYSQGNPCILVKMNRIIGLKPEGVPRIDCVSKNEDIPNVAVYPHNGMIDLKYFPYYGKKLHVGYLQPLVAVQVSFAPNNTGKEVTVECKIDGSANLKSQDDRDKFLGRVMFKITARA
inactive: [1] 0.012 | [2] 0.042 | [3] 0.001 | [4] 0.002 | [5] 0.006

BPHL (UniProt Q86WA6)
Chain of UniProt Q86WA6 (Q86WA6 whole entry, looked up): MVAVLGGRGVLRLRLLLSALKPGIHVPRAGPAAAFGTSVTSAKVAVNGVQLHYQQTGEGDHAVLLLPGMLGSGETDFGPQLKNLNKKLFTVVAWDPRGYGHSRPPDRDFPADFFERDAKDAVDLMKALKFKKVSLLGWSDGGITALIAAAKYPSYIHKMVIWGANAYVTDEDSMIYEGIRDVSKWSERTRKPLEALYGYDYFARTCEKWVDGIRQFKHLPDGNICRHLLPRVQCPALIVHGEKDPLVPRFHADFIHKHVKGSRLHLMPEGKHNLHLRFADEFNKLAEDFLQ
inactive: [1] -0.015 | [2] 0.052 | [3] 0.075 | [4] 0.136 | [5] -0.065

AKT1 (UniProt P31749)
inactive: [1] -0.068 | [2] 0.018 | [3] 0.034 | [4] 0.042 | [5] -0.072

BSCL2 isoform 4 (UniProt Q96G97)
Chain of UniProt Q96G97 (Q96G97 whole entry, looked up): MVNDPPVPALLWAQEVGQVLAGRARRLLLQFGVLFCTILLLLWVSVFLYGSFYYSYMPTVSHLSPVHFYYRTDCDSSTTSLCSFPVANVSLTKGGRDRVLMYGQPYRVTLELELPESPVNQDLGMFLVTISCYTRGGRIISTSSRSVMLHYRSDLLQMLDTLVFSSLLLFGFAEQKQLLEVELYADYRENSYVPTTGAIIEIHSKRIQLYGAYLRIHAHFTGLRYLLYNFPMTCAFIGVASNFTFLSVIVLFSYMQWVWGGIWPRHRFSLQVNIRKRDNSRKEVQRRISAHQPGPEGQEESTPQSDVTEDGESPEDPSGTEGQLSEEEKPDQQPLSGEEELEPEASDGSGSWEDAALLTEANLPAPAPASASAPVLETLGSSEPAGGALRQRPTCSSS
inactive: [1] -0.07 | [2] 0.106 | [3] -0.084 | [4] 0.027 | [5] -0.127

B4GALNT1 (UniProt Q00973)
Chain of UniProt Q00973 (Q00973 whole entry, looked up): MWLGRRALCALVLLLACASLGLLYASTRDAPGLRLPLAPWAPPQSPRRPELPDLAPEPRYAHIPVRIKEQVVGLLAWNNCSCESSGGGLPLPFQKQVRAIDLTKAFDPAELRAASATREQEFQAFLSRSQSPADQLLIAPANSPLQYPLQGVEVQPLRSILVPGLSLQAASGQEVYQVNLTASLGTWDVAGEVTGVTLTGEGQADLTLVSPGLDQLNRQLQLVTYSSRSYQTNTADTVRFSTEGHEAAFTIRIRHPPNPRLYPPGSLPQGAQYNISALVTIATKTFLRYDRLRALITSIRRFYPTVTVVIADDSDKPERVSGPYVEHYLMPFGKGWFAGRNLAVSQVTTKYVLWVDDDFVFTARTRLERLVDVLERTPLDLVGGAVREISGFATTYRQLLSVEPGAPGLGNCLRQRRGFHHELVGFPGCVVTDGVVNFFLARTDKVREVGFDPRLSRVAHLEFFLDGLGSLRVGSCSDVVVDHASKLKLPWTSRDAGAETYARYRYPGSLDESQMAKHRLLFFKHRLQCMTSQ
inactive: [1] -0.029 | [2] -0.068 | [3] -0.001 | [4] -0.102 | [5] -0.062

AHCYL1 (UniProt O43865)
Chain of UniProt O43865 (O43865 whole entry, looked up): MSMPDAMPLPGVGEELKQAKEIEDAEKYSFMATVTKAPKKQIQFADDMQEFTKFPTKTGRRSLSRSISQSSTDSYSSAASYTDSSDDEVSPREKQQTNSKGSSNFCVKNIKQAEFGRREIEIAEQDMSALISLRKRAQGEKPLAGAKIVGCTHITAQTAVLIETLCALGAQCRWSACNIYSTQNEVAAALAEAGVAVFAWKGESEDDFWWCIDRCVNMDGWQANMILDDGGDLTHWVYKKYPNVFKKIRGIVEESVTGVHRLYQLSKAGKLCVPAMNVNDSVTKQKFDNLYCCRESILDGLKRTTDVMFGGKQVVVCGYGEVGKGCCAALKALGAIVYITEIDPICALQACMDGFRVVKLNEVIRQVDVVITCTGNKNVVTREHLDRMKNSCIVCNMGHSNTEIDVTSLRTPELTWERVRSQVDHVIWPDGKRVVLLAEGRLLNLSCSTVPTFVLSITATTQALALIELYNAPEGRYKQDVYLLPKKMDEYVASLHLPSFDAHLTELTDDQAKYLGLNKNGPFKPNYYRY
inactive: [1] 0.057 | [2] -0.004 | [3] 0.014 | [4] -0.03 | [5] -0.037

ADD2 (UniProt P35612)
inactive: [1] 0.005 | [2] 0.044 | [3] 0.014 | [4] -0.024 | [5] 0.016

AGO1 (UniProt Q9UL18)
inactive: [1] -0.05 | [2] -0.066 | [3] -0.114 | [4] -0.016 | [5] 0.05

AP2A2 isoform 2 (UniProt O94973)
inactive: [1] -0.021 | [2] -0.02 | [3] 0.04 | [4] 0.048 | [5] 0.028

BRD8 isoform 2 (UniProt Q9H0E9)
Chain of UniProt Q9H0E9 (Q9H0E9 whole entry, looked up): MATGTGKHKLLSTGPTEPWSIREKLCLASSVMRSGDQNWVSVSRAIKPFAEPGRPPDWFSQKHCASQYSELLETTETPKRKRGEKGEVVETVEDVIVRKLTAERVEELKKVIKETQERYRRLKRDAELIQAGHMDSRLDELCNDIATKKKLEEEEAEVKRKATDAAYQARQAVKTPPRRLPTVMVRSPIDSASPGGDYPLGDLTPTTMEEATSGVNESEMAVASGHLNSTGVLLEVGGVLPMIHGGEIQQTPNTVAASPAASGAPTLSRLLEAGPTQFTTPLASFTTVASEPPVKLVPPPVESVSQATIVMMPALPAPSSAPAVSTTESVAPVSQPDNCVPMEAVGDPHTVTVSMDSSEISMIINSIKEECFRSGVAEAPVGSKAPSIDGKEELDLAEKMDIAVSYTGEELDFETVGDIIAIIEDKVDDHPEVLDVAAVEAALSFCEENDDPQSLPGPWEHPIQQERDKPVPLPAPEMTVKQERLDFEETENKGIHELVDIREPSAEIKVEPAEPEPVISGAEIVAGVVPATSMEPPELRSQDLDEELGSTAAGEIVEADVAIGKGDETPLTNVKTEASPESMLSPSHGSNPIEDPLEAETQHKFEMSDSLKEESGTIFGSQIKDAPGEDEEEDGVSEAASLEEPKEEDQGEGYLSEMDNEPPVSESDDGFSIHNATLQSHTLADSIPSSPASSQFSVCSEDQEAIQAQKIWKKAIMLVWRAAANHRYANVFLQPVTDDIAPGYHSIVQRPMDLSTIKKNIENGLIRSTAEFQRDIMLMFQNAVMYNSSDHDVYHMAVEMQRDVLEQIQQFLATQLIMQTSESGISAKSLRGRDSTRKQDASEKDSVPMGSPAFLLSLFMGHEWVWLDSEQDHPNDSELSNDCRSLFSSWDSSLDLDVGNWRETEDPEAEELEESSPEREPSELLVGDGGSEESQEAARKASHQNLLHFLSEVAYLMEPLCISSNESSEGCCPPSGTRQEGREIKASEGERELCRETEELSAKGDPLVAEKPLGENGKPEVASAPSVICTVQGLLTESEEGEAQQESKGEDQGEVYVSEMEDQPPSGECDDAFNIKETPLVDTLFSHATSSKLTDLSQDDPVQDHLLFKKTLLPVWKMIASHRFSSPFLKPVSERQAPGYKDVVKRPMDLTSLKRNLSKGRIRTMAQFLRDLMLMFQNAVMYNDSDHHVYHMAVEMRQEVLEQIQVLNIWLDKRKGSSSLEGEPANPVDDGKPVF
inactive: [1] 0.035 | [2] -0.091 | [3] 0.167 | [4] 0.046 | [5] 0.038

ARL6IP4 (UniProt Q66PJ3)
Chain of UniProt Q66PJ3 (Q66PJ3 whole entry, looked up): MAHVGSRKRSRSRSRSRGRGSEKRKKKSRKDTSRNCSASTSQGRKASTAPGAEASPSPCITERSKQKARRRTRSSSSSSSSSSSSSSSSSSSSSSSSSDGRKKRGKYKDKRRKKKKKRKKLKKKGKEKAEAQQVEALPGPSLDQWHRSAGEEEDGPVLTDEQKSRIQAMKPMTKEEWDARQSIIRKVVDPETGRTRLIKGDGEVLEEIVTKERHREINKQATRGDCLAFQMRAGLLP
inactive: [1] 0.036 | [2] 0.027 | [3] 0.009 | [4] -0.016 | [5] -0.011

ATAD3B (UniProt Q5T9A4)
Chain of UniProt Q5T9A4 (Q5T9A4 whole entry, looked up): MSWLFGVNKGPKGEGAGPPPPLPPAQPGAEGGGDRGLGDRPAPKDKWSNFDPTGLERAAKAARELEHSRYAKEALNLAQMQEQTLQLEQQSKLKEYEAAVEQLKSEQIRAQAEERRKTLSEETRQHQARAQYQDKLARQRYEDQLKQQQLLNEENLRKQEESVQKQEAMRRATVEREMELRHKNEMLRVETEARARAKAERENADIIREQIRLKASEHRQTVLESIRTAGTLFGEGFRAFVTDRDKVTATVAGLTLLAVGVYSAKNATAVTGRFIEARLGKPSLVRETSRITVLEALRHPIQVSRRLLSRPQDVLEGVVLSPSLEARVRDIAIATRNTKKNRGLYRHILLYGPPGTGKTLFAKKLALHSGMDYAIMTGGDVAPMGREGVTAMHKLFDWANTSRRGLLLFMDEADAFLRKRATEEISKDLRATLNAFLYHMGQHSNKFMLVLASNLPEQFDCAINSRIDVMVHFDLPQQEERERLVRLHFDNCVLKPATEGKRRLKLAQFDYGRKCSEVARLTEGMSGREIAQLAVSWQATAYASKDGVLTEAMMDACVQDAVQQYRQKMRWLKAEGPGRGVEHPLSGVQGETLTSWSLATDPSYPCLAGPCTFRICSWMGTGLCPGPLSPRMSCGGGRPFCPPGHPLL
inactive: [1] -0.02 | [2] -0.023 | [3] -0.055 | [4] 0.123 | [5] 0.025

ATP11A (UniProt P98196)
inactive: [1] 0.001 | [2] -0.003 | [3] 0.085 | [4] -0.034 | [5] 0.062

ANK2 (UniProt Q01484)
inactive: [1] -0.019 | [2] 0.058 | [3] 0.071 | [4] 0.159 | [5] 0.02

ABCB6 (UniProt Q9NP58)
inactive: [1] 0.001 | [2] 0.003 | [3] 0.05 | [4] -0.049 | [5] 0.012

BRAP (UniProt Q7Z569)
inactive: [1] -0.058 | [2] 0.025 | [3] 0.05 | [4] 0.081 | [5] 0

ATP6V0A2 (UniProt Q9Y487)
inactive: [1] 0.018 | [2] -0.044 | [3] -0.007 | [4] -0.059 | [5] -0.014

B4GALT1 (UniProt P15291)
inactive: [1] 0.034 | [2] 0.057 | [3] -0.065 | [4] -0.022 | [5] -0.042

ACADVL isoform 3 (UniProt P49748)
inactive: [1] 0.019 | [2] 0.05 | [3] 0.009 | [4] -0.011 | [5] -0.018

ACADM isoform 2 (UniProt P11310)
Chain of UniProt P11310 (P11310 whole entry, looked up): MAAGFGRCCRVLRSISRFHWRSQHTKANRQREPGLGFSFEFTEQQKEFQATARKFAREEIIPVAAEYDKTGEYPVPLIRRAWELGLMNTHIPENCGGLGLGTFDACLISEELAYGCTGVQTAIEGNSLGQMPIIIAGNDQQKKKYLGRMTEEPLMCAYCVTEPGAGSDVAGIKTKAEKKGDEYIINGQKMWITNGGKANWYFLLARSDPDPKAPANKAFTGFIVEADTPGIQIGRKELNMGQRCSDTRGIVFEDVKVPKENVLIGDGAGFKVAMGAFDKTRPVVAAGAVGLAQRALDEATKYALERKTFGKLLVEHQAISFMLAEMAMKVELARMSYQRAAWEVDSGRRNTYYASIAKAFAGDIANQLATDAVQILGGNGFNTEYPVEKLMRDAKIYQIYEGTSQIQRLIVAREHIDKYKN
inactive: [1] 0.007 | [2] 0.024 | [3] -0.015 | [4] -0.016 | [5] -0.031

BLVRB (UniProt P30043)
inactive: [1] -0.029 | [2] 0.027 | [3] -0.01 | [4] -0.006 | [5] 0.013

ACP1 isoform 2 (UniProt P24666)
Chain of UniProt P24666 (P24666 whole entry, looked up): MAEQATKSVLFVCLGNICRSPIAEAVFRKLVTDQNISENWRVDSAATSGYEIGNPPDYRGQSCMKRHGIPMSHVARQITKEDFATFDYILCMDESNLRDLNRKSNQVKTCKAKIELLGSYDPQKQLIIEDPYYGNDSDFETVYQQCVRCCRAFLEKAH
inactive: [1] -0.107 | [2] -0.028 | [3] 0.004 | [4] 0.028 | [5] 0.022

ALG14 (UniProt Q96F25)
Chain of UniProt Q96F25 (Q96F25 whole entry, looked up): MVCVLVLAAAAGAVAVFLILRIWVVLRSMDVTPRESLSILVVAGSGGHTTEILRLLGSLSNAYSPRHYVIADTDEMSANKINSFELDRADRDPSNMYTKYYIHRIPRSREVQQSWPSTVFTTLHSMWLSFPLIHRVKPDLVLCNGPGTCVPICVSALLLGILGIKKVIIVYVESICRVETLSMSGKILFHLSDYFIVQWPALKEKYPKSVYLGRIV
inactive: [1] -0.008 | [2] 0.019 | [3] 0.241 | [4] 0.051 | [5] 0.006
